# Bioassay records from PubChem BioAssay.
# Most compounds without a hit are left out; they make up all but 3.2% or so of the library.
# ERAP1 HTS inh: ERAP1 (human) enzyme inhibition; Q9NZ08; recombinant ERAP1, Leu-AMC fluorescence, 60 min; inhibition, % at 10.7 µM; hit rate 0.15% among 340,000; AID 652197;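 active = mean replicate inhibition of at least 30%, or all replicates individually reaching that 30% level; inactive = mean below 30% and not every replicate reaching it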;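 also: 0% = neutral control wells and 100% = L-leucinethiol positive control wells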
# GSIS activator: GLuc luminescence reporter in INS-1E cells, primary screen for activators of glucose-dependent secretion of insulin; INS-1E GLuc reporter insulin secretion, 2-3 h; activation, % at 16.6 µM; hit rate 0.61% among 370,000; AID 743287;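 active = lowest replicate activation of at least 40%, so every replicate reaches that level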;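 also: 0% = median of neutral control wells and 100% = median of IBMX positive control wells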
# DENV2 CPE: protects cells from dengue virus 2 cytopathic effect; CPE inhibition, % at 9.99 µM; DENV2-infected cells, cytopathic effect rescue, plate reader; hit rate 1.7% among 350,000; AID 651640; in the data active = CPE inhibition above about 20%, passing the limit was not always enough; inconclusive = no clear call, values can overlap the other calls; tested in BHK-21 cells;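 also: 0% = median of neutral control wells and 100% = median of positive control wells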
# CaV13 ICDI inh: Primary screen for inhibitors of IQ motif and Ca2+-dependent inactivation inhibitor domain binding in CACNA1D, Förster resonance energy transfer in living cells, … | HEK cells, CFP/YFP FRET ICDI-IQ, plate reader, 10 min; percent FRET-ratio fall versus neutral wells | inhibition, % at 12.3 µM | hit rate 0.098% among 340,000;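 active = mean replicate inhibition of at least 30% and at least 1% of replicates passing that level; inconclusive = only one of the two criteria is met; inactive = neither criterion is met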;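 also: 0% = median of the neutral control wells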
# PGC1a acetyl inh: modulators of PGC1a acetylation. inhibition, % at 15.6 µM. U2OS PGC1a acetylation, AlphaScreen anti-acetyl-lysine; with virally co-expressed GCN5 acetyltransferase. hit rate 0.17% among 350,000;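 active = every replicate shows inhibition of at least 40%; inconclusive = mean inhibition at least 40% but some replicate below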;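 also: 0% = neutral control wells and 100% = positive control wells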
# Ecoli rRNA inh: inhibits bacterial ribosomal RNA function over humanized ribosomes; hit rate 1.6% among 350,000; GFP signal change (wild-type ribosome), % (test concentration not listed); E. coli WT GFP vs humanized-ribosome RFP mutants, fluorescence, 24 h; stronger effect = lower value; DMSO median 0, no signal -100;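 active = significant combined selectivity score with lowered wild-type GFP, culture density cut under 30%, mutant RFP and density less affected; inactive = any of these conditions unmet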
# The depositor's hits bear a star; u = inconclusive; x = not tested or not shown.
SMILES,ERAP1 HTS inh,GSIS activator,DENV2 CPE,CaV13 ICDI inh,PGC1a acetyl inh,Ecoli rRNA inh
COc1ccc(S(=O)(=O)Nc2ccc3c(c2)CC(=O)N([C@H](C)CO)C[C@@H](C)[C@H](CN(C)Cc2ccc(Cl)c(Cl)c2)O3)cc1,3.7,-4.2,38.5*,x,2.8,2.3
COc1ccccc1-c1cnc2c(Nc3cccc(OC(F)(F)C(F)F)c3)nccn12,-1.4,79.3*,2.7,-4.5,x,11.4
CCCc1c(C(=O)Nc2ccc(OC)cc2)cnn1-c1ccccc1,5.0,5.8,u,-4.3,4.4,-23.5*
CC(=O)N1CC2(C1)[C@@H](c1ccc(-c3ccc(C#N)cc3)cc1)[C@@H](CO)N2C(=O)C1CC1,1.6,-4.0,0.2,x,4.7,-2.3
C[C@@H]1CCCCO[C@H](CN(C)C(=O)Nc2ccccc2)[C@H](C)CN([C@H](C)CO)C(=O)c2cc(NC(=O)Nc3ccc(C(F)(F)F)cc3)ccc2O1,x,12.8,x,x,x,-2.5
COc1ccc2c3c([nH]c2c1)[C@H](CO)N(C(=O)NC(C)C)CC31CN(C(=O)C2CCCCC2)C1,2.7,-0.3,u,x,2.6,-0.5
O=C(C[C@@H]1C[C@H]2c3cc(NC(=O)Nc4ccccc4)ccc3O[C@H]2[C@@H](CO)O1)NC1CCCC1,2.3,14.8,0.5,x,-7.3,11.5
C/C=C/c1cnc2c(c1)C(=O)N([C@@H](C)CO)C[C@H](C)[C@H](CN(C)C(=O)Nc1c(C)noc1C)O2,-1.6,31.1,-3.1,x,-3.5,-0.7
CC1CN(C(=O)COC(=O)c2cccc(S(=O)(=O)N3CCc4ccccc43)c2)CC(C)O1 (stereo not drawn),-1.8,-18.0,-2.0,-6.3,x,1.1
CCC(=O)N1C[C@@H](C)[C@H](OC)CN(C)C(=O)c2cc(NC(=O)COC)ccc2OC[C@@H]1C,-4.8,-6.3,-2.6,x,5.2,2.9
COCCN(C(=O)COC(=O)Cc1cccc(OC)c1)c1c(N)n(CC(C)C)c(=O)[nH]c1=O,1.9,52.7*,-2.8,-5.8,-0.6,5.8
CCn1nnc(NC(=O)c2ccc([N+](=O)[O-])o2)n1,-2.2,-10.6,-6.7,-6.6,x,-23.1*
C[C@H]1CCCCO[C@H](CN(C)Cc2ccc(C(F)(F)F)cc2)[C@@H](C)CN([C@@H](C)CO)C(=O)c2cc(NC(=O)c3ccccc3)ccc2O1,1.0,-22.8,-3.0,x,9.9,-2.2
CCOc1ccc(/C=N/NC(=O)c2[nH]ncc2Br)c(O)c1,14.4,26.1,0.0,-4.6,20.3,-34.3*
Cc1cccc(C)c1OCC(N)C(C)C (stereo not drawn),105.3*,x,2.0,-5.4,15.2,x
CO[C@@H]1CN(C)C(=O)c2cc(NS(=O)(=O)c3ccc(C)cc3)ccc2OC[C@H](C)N(C)C[C@H]1C,-1.4,13.7,-6.1,x,-4.4,-2.2
Cc1ccccc1S(=O)(=O)NCC[C@@H]1CC[C@@H](NC(=O)C2CCCCC2)[C@@H](CO)O1,0.5,2.5,27.3*,x,1.1,-3.9
CO[C@H]1CN(C)C(=O)c2cc(NC(=O)CC(F)(F)F)ccc2OC[C@@H](C)N(C(=O)C2CCCCC2)C[C@@H]1C,2.5,-11.7,-0.8,x,-3.1,1.8
OCC1OC(n2cnc3c(SCc4ccccc4)ncnc32)C(O)C1O (stereo not drawn),2.1,x,75.2*,-16.8,-4.2,x
C[C@H]1CN([C@@H](C)CO)S(=O)(=O)c2ccc(-c3ccncc3)cc2O[C@H]1CN(C)C,3.2,3.1,7.8,x,1.7,1.6
CNC(=S)Nc1cc(S(=O)(=O)Nc2cc(Cl)ccc2Cl)ccc1N1CCCC1,-1.8,-20.6,12.7,-4.5,7.7,-26.6*
C[n+]1ccc(C(=O)Nc2ccccc2Cl)cc1,102.2*,x,-2.7,-1.5,-13.9,19.2
Cc1ccc(NS(=O)(=O)c2ccc(C)c(C(=O)N3CCOCC3)c2)cc1,1.2,-2.6,17.6,-5.1,1.8,12.2
COc1ccc(Br)cc1C(=O)NC(=S)Nc1ccc2[nH]c(=O)[nH]c2c1,1.4,4.9,2.5,-2.1,7.7,10.9
CCCC(=O)c1c(C)c2ccccc2n1C,x,x,x,-5.8,16.7,x
COc1ccc(OC)c(S(=O)(=O)NC(=O)C2(C)CCN2C(=O)c2ccco2)c1 (stereo not drawn),7.6,5.5,8.7,-4.9,-5.8,-1.3
Cc1ccccc1OCc1n(CC(=O)OC2CC(C)CCC2C(C)C)c2ccccc2[n+]1C (stereo not drawn),13.9,77.2*,-6.7,-7.6,12.3,-61.0
